Hit rate of the full screen: of about 230,000 compounds, about 1,000 (0.43%) were called active. Entries that show only a call come without a potency. The sample holds actives, similar compounds and a random draw of the others, so the mix is not that of the screen. A number with no mark means an inactive call. Calls come from the whole dose curve; as a rule, active = well fitted inhibition curve with a large enough effect (not every such curve was filed as active); inactive = no such curve, though single readings can be large or run the other way.
What follows are molecules tested against Guanine nucleotide-binding protein G(i) subunit alpha-1 (Homo sapiens) (UniProt P63096) (assay: qHTS Assay for Inhibitors of RGS12 GoLoco Motif Activity (Red Fluorophore)). Conditions: Gai1:RGS12 GoLoco peptide FP, rhodamine, 10 min; series mostly up to 61.6 µM.
Guanine nucleotide-binding protein G(i) subunit alpha-1 (Homo sapiens), sequence (P63096 whole entry, looked up): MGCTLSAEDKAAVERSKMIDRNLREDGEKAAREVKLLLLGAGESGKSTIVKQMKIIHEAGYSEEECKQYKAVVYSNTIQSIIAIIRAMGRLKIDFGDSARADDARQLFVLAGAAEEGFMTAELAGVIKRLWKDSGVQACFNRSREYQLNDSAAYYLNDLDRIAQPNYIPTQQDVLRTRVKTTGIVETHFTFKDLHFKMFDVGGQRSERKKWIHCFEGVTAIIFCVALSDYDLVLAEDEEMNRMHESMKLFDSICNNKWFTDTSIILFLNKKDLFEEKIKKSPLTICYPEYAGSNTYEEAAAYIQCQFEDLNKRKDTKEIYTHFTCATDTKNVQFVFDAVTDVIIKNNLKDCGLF
From the text: Assay Submitter: Siderovski, David P, University of North Carolina at Chapel Hill
Screening Center PI: Austin, C.P.
Screening Center: NIH Chemical Genomics Center [NCGC]
G-protein-coupled receptors (GPCRs) are major targets for drug discovery. The regulator of G-protein signaling (RGS)-protein family has important roles in GPCR signal transduction. RGS proteins contain a conserved RGS-box, which is often accompanied by other signaling regulatory elements. RGS proteins accelerate the deactivation of G proteins to reduce GPCR signaling; however, some also have an effector function and transmit signals. Combining GPCR agonists with RGS inhibitors should potentiate responses, and could markedly increase the agonist's regional specificity. The diversity of RGS proteins with highly localized and dynamically regulated distributions in brain makes them attractive targets for pharmacotherapy of central nervous system disorders. […] A complex of Gai1 and fluorescently labeled G-alpha-binding peptide (the "GoLoco motif") derived from RGS12 is incubated with library members. Inhibitors of the binding are detected by a decrease in the fluorescence polarization (FP) of the fluorophore. Protein was supplied by Prof. David Siderovski, University of North Carolina at Chapel Hill.
Assay Buffer: 10 mM Tris-HCl, 150 mM NaCl, 0.1 mM GDP (prepared fresh), and 0.05% NP40 at pH 7.5.
15 nM Rhodamine labeled peptide/25 nM protein in columns 1, 2, 5 - 48. Titration of unlabeled peptide control ([H][…][NH2], custom synthesized and HPLC-purified by Tufts University Core Facility) from 20 mM, then 1:2 dilution, 16-point in duplicate, pin-transferred to column 2, rows 1 to 32. Column 1 is neutral.
Rhodamine-labeled peptide (Rhodamine-[…]-NH2) was custom-synthesized and HPLC-purified by Invitrogen (Carlsbad, CA).
Four uL of reagents were dispensed to 1536-well Greiner black solid-bottom plates. Compounds and controls (23 nL) were transferred via Kalypsys PinTool. The plates were incubated for 10 min at room temperature, and then read on ViewLux (Perkin-Elmer) High-throughput CCD imager using BODIPY for the rhodamine-labeled decapeptide probe. During dispense, reagent bottles were kept submerged into 4 deg C water bath and all liquid lines were covered with aluminum foil to minimize probe and protein degradation. All screening operations were performed on a Kalypsys robotic system (Kalypsys, Inc., San Diego, CA) containing one RX-130 and two RX-90 anthropomorphic robotic arms.
Note: nearly all actives have a fitted effect of over 30% in size.
Potency is the fitted concentration of half-maximal effect.

Structure (SMILES)	Potency	activity, negative = inhibition
CCOc1ccc(N=NS(=O)(=O)O)cc1	–	-17.6% [at 14.2 µM]
CCOC(=O)c1c(NC(=S)NC)sc2c1CCCC2	inactive	–
Cc1ccccc1C(=O)Nc1ccc(N2CCCCCC2)cc1	inactive	–
O=c1[nH]c2ccccc2n2c(-c3ccccc3)nnc12	12.6 µM (active)	–
CCN1/C(=C/c2ccc3ccc(C)cc3[n+]2CC)Sc2ccccc21	0.708 µM (active)	–
Cc1cc(C(=O)NNC(=S)Nc2ccccc2C)cs1	inactive	–
Cc1cccc(Br)c1	inactive	–
COc1cccc([C@@H]2Oc3ccc(Br)cc3C(=O)[C@H]2OC(=O)NCCc2ccc(OC)c(OC)c2)c1	inactive	–
CCC(C)[C@@H](N)C(=O)O (some centres undefined)	inactive	–
O=C(C/C(=N\NC(=O)c1ccccc1Br)C(F)(F)F)c1cccs1	inactive	–
COCCNC(=O)/C(C#N)=C/c1nc(N(C)C)n(-c2ccc(F)cc2)c1Cl	inactive	–
C[N+](C)(C)CCNC(=O)c1c(O)c2c([nH]c1=O)CCCC2	1.12 µM (active)	–
O=C1C=CC(=O)N1c1ccc(N2CCCCC2)cc1	5.01 µM (active)	–
Cc1ccc(NC2=C(Cl)C(=O)OC2OC(=O)c2ccccc2C)cc1 (centres undefined)	inactive	–
CC1(C)CC(=O)C=C(N2CCCC2)C1	inactive	–
CCOC(=O)C1=NO[C@@]2(C=C(Br)C(=O)[C@H]3O[C@H]32)C1	inactive	–
CCOC(=O)c1ccc(NC(=O)Cn2cnc3cc(C)c(C)cc32)cc1	inactive	–
CC(C)[C@@H]1NC(=O)[C@H](Cc2ccccc2)NC(=O)[C@@H](CC(=O)O)NC(=O)CNC(=O)[C@H](CCCNC(=N)N)NC1=O	inactive	–
Cc1ccc2c(CC(=O)NCc3cccs3)coc2c1	inactive	–
O=C(c1ccc(F)cc1)N1CCCC(c2nc(-c3cccs3)no2)C1 (centres undefined)	inactive	–
Cc1ccc(-c2nc3ccccc3[nH]c2=O)cc1	inactive	–
Cc1ccc2[nH]c(=O)c(CN(CCCN(C)C)C(=O)Nc3cccc(Cl)c3)cc2c1	inactive	–
CSC(=S)N/N=C/c1c[nH]c2ccccc12	inactive	–

Structure (SMILES)	Potency	activity, negative = inhibition
CN(C)c1nc(=Nc2cccc(Cl)c2)ss1	inactive	–
C/C=C(\C)C(=O)OC1C(OC(=O)C2(C)OC2C)c2cc3ccc(=O)oc3cc2OC1(C)C (centres undefined)	inactive	–
CC#CC[N+](C)(C)CCCCCC	inactive	–
Cc1cccc([C@H]2[C@@H]3C=CC[C@@H](C)[C@@H]3C(=O)N2Cc2ccccc2)c1	inactive	–
N#Cc1cccc(CS(=O)(=O)c2nnnn2-c2cc(C(F)(F)F)cc(C(F)(F)F)c2)c1	inactive	–
Nc1nc2c(ncn2[C@@H]2O[C@H](COP(=O)(O)OP(=O)(O)OP(=O)(O)O)[C@@H](O)C2O)c(=O)[nH]1 (some centres undefined)	inactive	–
O=C(CCCNS(=O)(=O)c1cccc2nsnc12)NCCN1CCN(c2ccccc2F)CC1	inactive	–
CCS(=O)(=O)N1Cc2ccccc2CC1C(=O)Nc1nc2ccc(F)cc2s1 (centres undefined)	inactive	–
O=c1ccn([C@@H]2O[C@H](COP(=O)(O)OP(=O)(O)OP(=O)(O)O)[C@@H](O)[C@H]2O)c(=O)[nH]1	inactive	–
CC1(C)OC(=O)N2CCc3ccccc3C21C (centres undefined)	inactive	–
O=P(O)(O)C(O)c1ccc2ccccc2c1 (centres undefined)	inactive	–
Cc1cccc(N2C(=O)SC(SC(=Nc3ccccc3)Nc3ccccc3)C2=O)c1 (centres undefined)	inactive	–
CCN1/C(=C\c2ccc3ccccc3[n+]2CC)Sc2cc(C)ccc21	inactive	–
Cc1csc(-c2coc3cc(O[C@@H]4O[C@H](CO)[C@@H](O)[C@@H](O)[C@H]4O)ccc3c2=O)n1	inactive	–
O=P(O)(O)OC[C@H](O)CO	inactive	–
CCCc1ccc(-c2c(C)sc(NC(=O)c3ccnn3C)c2C#N)cc1	inactive	–
CC(C)S(=O)(=O)c1csc(NC(=O)Nc2ccc(Cl)cc2)c1Cl	inactive	–
CC(C)CCOc1ccc(C(=O)C[N+]2(C)CCOCC2)cc1	3.55 µM (active)	–
CCOC(=O)/C(C#N)=C/c1ccc(N2CCCCC2)cc1	inactive	–
NC(=O)C(=O)N/N=C/c1ccc([N+](=O)[O-])o1	inactive	–
COc1cc(C(=O)NCc2ccc3c(c2)cc(C)n3C)cc(OC)c1OC	inactive	–
COc1ccc(-c2nc(-c3ccccc3)oc2Nc2ccc3ccccc3c2)cc1	inactive	–
S=c1[nH]nc(-c2ccccc2)n1/N=C/c1c[nH]c2ccccc12	inactive	–

Structure (SMILES)	Potency	activity, negative = inhibition
CC(Oc1ccc(-c2ccccc2)c(F)c1)c1ccn(S(=O)(=O)c2cccc3ccccc23)n1 (centres undefined)	inactive	–
O=[N+]([O-])c1ccc(N2CCN(CC(O)COc3ccccc3)CC2)cc1 (centres undefined)	inactive	–
O=C(CSc1nc2ccccc2s1)Nc1ccc(C(=O)O)cc1	inactive	–
CCOC(=O)N1CCC(N(CCOC)C(=O)Nc2ccc(C)c(C)c2)CC1	inactive	–
CC(=O)N(CC(O)CO)c1c(I)c(C(=O)NCC(O)CO)c(I)c(C(=O)NCC(O)CO)c1I (centres undefined)	inactive	–
O=[N+]([O-])c1c(NCCO)cc(Sc2nc3ccccc3s2)c2nonc12	8.91 µM (active)	–
CN(C)CCCCCN(C)Cc1cc2ccccc2o1	inactive	–
OC[C@H]1O[C@@H](n2cnc3c(NC4CCCC4)ncnc32)[C@H](O)[C@H]1O	inactive	–
CC(C)c1cnc(NC(=O)Cc2ccccc2)s1	inactive	–
COC(=O)c1sc(=S)n(-c2ccccc2)c1N	inactive	–
C=C/C1=C/Cc2ccccc2[C@H](C[N+](=O)[O-])C(C(=O)OC)(C(=O)OC)C1	inactive	–
O=C(c1ccccc1)c1ccc(OCC(O)CN2CCCC2)cc1 (centres undefined)	inactive	–
CC(=O)N/N=C(\C)c1ccc(Br)cc1Br	inactive	–
COc1ccc(-c2csc3nc(-c4ccccc4F)oc(=O)c23)cc1OC	inactive	–
CCOC(=O)N1CCN(Cc2nc3ccc([N+](=O)[O-])cc3c(=O)n2-c2cccc(OC)c2)CC1	inactive	–
O=C(NCc1ccccn1)c1c(O)c2c([nH]c1=O)CCCC2	inactive	–
Cn1nc(C(F)(F)F)cc1C(=O)O	inactive	–
CC1=C/C(=N\OS(=O)(=O)c2ccccc2)C=CC1=O	28.2 µM (active)	–
CC1(C)CC(N2CCN(C(c3ccccc3)c3ccccc3)CC2)=CC(=[N+]2CCCCC2)C1	17.8 µM (active)	–
COc1ccc(-c2c(C)cc3oc(=O)cc(-c4ccccc4)c3c2C)cc1C=O	inactive	–
C[C@@]12CCC(=O)C=C1CC[C@H]1C2[C@@H](O)C[C@]2(C)[C@@H]1CC[C@@]2(O)C(=O)COC(=O)C1CCCC1 (some centres undefined)	–	-1.69% [at 14.2 µM]
Cc1ccc(CCCOC(=O)C[N+]2(C)CCCC2)cc1	7.08 µM (active)	–
CCOC(=O)N/N=C/c1cn(Cc2ccccc2Cl)c2ccccc12	inactive	–
